Measured values reported in paper PMC7862700, “An all-to-all approach to the identification of sequence-specific readers for epigenetic DNA modifications on cytosine”.

Experiments:
Assay in all cases: DAPPL (digital affinity profiling via proximity ligation, sequencing); 10 mM Tris-HCl pH 7.5, 50 mM NaCl, 1 mM DTT, 4% glycerol, room temperature, 30 min; GST-TFs on glutathione beads, 16-mer random dsDNA library, 0.1% formaldehyde crosslink after washing; high values mean tight binding
[1] = molecular target: T1, FLI1 (Homo sapiens, UniProt Q01543 1-452); settings: protein: recombinant; tags: N-terminal GST; dsDNA, one strand shown
T1 sequence: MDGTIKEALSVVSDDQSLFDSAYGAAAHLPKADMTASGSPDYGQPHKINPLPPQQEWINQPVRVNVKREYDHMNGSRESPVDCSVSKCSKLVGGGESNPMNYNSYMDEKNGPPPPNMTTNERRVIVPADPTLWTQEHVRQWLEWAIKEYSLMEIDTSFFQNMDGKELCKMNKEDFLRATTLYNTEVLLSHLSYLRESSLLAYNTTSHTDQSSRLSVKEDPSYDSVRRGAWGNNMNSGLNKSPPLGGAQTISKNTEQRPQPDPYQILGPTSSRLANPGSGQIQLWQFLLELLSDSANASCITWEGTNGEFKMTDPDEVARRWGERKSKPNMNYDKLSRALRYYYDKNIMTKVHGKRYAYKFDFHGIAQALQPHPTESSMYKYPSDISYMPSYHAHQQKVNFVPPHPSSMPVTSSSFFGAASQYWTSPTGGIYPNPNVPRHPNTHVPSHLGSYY
Method in brief: (§1)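 GST fusions of human transcription factors were expressed in yeast and captured with glutathione beads. Once given DNA barcodes and pooled alongside a tag-only sample, they were incubated for 30 min at room temperature with 200 nmole of a random double-stranded 16-mer DNA library in Tris/NaCl/DTT/glycerol buffer, then washed, crosslinked (0.1% formaldehyde), proximity-ligated, PCR-amplified and sequenced on an Illumina NextSeq500. The binding signal of each hexamer is its read frequency for a factor divided by its frequency for the tag-only sample.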

[2] = molecular target: T2, ELK1 (Homo sapiens, UniProt P19419 1-428); settings: protein: recombinant; tags: N-terminal GST; dsDNA, one strand shown
T2 sequence: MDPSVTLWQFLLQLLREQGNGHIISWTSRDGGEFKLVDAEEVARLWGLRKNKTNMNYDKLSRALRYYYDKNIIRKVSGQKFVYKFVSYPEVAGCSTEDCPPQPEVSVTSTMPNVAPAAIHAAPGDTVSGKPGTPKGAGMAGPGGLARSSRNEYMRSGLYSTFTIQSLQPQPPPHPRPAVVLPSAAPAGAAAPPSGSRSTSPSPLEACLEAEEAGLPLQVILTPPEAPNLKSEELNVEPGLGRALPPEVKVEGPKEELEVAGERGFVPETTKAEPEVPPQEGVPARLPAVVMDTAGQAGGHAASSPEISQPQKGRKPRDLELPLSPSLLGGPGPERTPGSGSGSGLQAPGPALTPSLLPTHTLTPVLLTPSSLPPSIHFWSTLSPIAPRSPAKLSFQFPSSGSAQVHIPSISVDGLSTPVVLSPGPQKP
Method in brief: as §1

[3] = molecular target: T3, GABPA (Homo sapiens, UniProt Q06546 1-454); settings: protein: recombinant; tags: N-terminal GST; dsDNA, one strand shown
T3 sequence: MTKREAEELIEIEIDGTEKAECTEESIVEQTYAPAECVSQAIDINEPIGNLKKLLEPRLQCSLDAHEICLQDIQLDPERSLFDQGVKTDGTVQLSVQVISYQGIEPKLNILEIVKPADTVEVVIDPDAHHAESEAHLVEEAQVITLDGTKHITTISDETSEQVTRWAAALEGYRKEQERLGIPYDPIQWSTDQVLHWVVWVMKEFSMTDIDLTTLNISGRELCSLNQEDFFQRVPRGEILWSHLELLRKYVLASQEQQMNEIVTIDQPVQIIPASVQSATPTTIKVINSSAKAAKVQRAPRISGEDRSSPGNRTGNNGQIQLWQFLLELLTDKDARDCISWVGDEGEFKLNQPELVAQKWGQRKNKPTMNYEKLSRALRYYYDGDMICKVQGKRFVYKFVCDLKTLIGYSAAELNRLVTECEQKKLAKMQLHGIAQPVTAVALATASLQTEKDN
Method in brief: as §1

[4] = molecular target: T4, ERG (Homo sapiens, UniProt P11308 1-479); settings: protein: recombinant; tags: N-terminal GST; dsDNA, one strand shown
T4 sequence: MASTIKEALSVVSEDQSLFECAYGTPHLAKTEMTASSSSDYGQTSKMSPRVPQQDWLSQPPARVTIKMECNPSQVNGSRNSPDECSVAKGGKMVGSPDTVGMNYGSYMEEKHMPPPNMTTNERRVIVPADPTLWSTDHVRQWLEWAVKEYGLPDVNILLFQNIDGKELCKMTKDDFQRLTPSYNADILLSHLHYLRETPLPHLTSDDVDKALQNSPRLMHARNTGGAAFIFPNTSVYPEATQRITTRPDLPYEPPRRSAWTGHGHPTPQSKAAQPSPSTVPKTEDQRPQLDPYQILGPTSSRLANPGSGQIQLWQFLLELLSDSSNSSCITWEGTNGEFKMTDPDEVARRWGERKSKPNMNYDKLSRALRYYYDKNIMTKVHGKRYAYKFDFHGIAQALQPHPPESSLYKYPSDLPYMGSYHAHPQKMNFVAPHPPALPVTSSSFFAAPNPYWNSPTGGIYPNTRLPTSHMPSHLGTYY
Method in brief: as §1

[5] = molecular target: ELF1 (Homo sapiens, UniProt P32519 1-619); settings: protein: recombinant; tags: N-terminal GST; dsDNA, one strand shown
Method in brief: as §1

[6] = molecular target: T5, EHF (Homo sapiens, UniProt Q9NZC4 1-300); settings: protein: recombinant; tags: N-terminal GST; dsDNA, one strand shown
T5 sequence: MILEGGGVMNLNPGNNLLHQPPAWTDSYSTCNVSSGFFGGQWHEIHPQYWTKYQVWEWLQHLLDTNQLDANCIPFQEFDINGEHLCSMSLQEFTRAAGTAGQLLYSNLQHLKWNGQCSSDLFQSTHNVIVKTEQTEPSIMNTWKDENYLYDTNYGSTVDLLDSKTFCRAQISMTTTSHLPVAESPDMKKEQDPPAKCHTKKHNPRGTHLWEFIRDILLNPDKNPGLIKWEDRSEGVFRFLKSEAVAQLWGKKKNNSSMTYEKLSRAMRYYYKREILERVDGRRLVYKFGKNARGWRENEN
Method in brief: as §1

[7] = molecular target: SPI1 (Homo sapiens, UniProt P17947 1-270); settings: protein: recombinant; tags: N-terminal GST; dsDNA, one strand shown
Method in brief: as §1

[8] = molecular target: SPIB (Homo sapiens, UniProt Q01892 1-262); settings: protein: recombinant; tags: N-terminal GST; dsDNA, one strand shown
Method in brief: as §1

[9] = molecular target: T6, ELK3 (Homo sapiens, UniProt P41970 1-407); settings: protein: recombinant; tags: N-terminal GST; dsDNA, one strand shown
T6 sequence: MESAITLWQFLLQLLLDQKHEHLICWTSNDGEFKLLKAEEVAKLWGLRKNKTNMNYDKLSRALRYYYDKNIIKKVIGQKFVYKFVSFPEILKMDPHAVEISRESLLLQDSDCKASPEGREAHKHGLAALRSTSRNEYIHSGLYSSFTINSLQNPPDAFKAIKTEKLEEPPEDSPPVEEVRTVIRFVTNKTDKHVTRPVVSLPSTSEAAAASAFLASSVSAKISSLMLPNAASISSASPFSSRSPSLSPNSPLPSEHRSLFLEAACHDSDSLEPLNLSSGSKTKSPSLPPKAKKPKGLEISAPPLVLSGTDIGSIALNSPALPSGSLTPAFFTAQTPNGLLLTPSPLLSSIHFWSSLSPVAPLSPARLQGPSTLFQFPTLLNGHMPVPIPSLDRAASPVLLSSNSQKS
Method in brief: as §1

[10] = molecular target: T7, FEV (Homo sapiens, UniProt Q99581 1-238); settings: protein: recombinant; tags: N-terminal GST; dsDNA, one strand shown
T7 sequence: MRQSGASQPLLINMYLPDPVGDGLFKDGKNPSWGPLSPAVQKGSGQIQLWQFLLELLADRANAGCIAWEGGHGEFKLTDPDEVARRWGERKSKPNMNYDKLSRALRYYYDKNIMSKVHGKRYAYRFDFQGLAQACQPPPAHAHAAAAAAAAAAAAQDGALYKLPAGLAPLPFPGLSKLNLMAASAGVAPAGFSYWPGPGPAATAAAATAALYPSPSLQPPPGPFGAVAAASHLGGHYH
Method in brief: as §1

[11] = molecular target: ETV5 (Homo sapiens, UniProt P41161 1-510); settings: protein: recombinant; tags: N-terminal GST; dsDNA, one strand shown
Method in brief: as §1

[12] = molecular target: HSF1 (Homo sapiens, UniProt Q00613 1-529); settings: protein: recombinant; tags: N-terminal GST; chain copies: 3; dsDNA, one strand shown
Method in brief: as §1

[13] = molecular target: T8, SPIC (Homo sapiens, UniProt Q8N5J4 1-248); settings: protein: recombinant; tags: N-terminal GST; dsDNA, one strand shown
T8 sequence: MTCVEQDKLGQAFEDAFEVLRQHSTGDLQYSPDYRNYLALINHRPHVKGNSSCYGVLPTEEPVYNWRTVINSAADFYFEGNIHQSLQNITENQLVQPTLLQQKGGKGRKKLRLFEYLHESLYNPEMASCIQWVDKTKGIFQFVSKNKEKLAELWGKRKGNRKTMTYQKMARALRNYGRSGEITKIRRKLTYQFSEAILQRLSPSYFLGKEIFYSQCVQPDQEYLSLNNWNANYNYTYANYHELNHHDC
Method in brief: as §1

[14] = molecular target: ELF4 (Homo sapiens, UniProt Q99607 1-663); settings: protein: recombinant; tags: N-terminal GST; dsDNA, one strand shown
Method in brief: as §1

[15] = molecular target: T9, ELK4 (Homo sapiens, UniProt P28324-2 1-405); settings: protein: recombinant; tags: N-terminal GST; dsDNA, one strand shown
T9 sequence: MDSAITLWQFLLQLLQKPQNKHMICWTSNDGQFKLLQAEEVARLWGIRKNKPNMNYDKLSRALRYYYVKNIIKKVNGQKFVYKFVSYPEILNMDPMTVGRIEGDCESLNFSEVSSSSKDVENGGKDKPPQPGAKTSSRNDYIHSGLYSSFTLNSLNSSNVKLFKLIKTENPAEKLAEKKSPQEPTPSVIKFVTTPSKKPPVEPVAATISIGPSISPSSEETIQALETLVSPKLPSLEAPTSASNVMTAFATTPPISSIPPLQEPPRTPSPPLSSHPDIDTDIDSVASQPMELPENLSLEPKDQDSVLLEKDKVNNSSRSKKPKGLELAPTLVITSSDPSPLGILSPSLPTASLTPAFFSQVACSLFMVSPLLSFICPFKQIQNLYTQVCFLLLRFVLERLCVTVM
Method in brief: as §1

[16] = molecular target: T10, ETV2 (Homo sapiens, UniProt O00321 1-342); settings: protein: recombinant; tags: N-terminal GST; dsDNA, one strand shown
T10 sequence: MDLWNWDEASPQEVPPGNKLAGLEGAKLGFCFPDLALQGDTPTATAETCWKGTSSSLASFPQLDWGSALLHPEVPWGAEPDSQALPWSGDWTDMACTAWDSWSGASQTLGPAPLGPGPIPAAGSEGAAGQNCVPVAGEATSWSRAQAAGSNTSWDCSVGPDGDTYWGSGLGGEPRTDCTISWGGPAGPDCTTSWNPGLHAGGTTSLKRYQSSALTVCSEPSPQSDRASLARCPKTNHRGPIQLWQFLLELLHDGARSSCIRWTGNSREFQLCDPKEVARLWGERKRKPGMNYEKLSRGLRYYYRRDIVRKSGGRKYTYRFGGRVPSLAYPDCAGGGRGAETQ
Method in brief: as §1

[17] = molecular target: T11, ELF3 (Homo sapiens, UniProt P78545 1-371); settings: protein: recombinant; tags: N-terminal GST; dsDNA, one strand shown
T11 sequence: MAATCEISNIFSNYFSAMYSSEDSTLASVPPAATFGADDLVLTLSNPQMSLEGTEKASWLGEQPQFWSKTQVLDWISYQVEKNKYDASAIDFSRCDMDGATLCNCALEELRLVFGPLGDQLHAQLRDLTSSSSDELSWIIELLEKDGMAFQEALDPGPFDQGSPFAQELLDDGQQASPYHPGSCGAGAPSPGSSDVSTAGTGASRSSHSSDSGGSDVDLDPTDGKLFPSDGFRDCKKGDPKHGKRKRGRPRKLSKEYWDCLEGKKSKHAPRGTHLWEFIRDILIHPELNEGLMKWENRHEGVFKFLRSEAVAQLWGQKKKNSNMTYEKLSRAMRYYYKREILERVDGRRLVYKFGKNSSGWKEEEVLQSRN
Method in brief: as §1

[18] = molecular target: CRX (Homo sapiens, UniProt O43186 1-299); settings: protein: recombinant; tags: N-terminal GST; dsDNA, one strand shown
Method in brief: as §1

[19] = molecular target: ETV1 (Homo sapiens, UniProt P50549 1-477); settings: protein: recombinant; tags: N-terminal GST; dsDNA, one strand shown
Method in brief: as §1

Sequence of ETV1 (P50549 whole entry): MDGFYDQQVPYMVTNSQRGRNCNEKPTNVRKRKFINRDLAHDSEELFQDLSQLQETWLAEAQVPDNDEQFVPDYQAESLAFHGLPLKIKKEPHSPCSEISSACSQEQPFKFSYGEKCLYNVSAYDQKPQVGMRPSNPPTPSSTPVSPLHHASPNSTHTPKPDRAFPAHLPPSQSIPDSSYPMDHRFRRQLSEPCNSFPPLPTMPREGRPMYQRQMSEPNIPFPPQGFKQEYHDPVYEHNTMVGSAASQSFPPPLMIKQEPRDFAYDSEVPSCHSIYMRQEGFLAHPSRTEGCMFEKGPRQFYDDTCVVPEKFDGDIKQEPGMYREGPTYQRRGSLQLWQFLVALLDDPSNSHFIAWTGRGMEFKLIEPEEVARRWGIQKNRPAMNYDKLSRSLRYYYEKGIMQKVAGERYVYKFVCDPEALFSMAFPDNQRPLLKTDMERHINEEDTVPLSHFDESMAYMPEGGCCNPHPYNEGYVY
Sequence of CRX (O43186 whole entry): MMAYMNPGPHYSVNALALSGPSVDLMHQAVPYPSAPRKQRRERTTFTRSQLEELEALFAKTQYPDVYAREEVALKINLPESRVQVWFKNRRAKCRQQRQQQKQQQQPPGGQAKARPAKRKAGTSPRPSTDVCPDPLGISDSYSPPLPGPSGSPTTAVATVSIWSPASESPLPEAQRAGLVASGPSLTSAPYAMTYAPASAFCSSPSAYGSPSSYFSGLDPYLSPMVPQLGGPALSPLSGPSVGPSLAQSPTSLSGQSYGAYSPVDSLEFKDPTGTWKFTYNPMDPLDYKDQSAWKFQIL
Sequence of ELF1 (P32519 whole entry): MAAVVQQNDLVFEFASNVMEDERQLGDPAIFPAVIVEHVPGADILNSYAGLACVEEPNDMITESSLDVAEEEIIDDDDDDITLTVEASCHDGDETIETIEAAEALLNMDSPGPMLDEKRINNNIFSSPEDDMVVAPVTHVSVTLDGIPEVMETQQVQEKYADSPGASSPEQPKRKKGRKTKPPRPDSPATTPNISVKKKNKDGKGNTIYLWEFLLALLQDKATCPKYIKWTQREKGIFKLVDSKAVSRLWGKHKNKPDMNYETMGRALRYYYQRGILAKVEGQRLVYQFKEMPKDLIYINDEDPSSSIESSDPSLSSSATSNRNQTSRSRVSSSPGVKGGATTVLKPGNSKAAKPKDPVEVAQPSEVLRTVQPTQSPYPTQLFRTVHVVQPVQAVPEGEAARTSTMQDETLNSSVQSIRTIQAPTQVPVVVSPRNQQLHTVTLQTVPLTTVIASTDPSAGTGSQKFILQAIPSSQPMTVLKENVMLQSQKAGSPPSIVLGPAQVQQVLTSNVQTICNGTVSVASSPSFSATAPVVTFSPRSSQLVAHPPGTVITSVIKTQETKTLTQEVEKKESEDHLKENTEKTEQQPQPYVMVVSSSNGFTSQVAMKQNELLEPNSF
Sequence of SPIB (Q01892 whole entry): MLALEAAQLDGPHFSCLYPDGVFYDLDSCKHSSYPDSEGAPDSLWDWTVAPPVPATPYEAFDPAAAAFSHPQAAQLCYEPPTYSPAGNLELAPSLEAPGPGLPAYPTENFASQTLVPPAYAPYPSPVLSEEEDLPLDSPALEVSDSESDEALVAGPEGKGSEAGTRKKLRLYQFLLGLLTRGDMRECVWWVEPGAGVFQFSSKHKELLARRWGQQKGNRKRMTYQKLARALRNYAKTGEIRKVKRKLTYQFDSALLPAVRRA
Sequence of ELF4 (Q99607 whole entry): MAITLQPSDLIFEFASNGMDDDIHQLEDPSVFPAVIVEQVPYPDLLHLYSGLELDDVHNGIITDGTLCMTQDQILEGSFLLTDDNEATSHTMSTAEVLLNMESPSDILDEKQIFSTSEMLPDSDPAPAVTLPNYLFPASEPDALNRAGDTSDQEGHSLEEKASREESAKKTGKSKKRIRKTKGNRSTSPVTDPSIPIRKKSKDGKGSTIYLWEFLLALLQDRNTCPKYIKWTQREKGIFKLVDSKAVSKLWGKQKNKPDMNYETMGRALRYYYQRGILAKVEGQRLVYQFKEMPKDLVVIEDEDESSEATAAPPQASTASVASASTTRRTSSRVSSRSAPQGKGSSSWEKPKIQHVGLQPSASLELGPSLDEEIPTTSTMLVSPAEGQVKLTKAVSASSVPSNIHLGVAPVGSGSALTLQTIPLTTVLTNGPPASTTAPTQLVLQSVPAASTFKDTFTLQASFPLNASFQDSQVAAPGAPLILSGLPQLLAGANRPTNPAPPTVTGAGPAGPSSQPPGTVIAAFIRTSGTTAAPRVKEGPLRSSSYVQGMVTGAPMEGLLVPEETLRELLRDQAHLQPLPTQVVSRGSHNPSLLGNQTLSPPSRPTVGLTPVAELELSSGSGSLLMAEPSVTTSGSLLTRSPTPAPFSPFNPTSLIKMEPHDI
Sequence of HSF1 (Q00613 whole entry): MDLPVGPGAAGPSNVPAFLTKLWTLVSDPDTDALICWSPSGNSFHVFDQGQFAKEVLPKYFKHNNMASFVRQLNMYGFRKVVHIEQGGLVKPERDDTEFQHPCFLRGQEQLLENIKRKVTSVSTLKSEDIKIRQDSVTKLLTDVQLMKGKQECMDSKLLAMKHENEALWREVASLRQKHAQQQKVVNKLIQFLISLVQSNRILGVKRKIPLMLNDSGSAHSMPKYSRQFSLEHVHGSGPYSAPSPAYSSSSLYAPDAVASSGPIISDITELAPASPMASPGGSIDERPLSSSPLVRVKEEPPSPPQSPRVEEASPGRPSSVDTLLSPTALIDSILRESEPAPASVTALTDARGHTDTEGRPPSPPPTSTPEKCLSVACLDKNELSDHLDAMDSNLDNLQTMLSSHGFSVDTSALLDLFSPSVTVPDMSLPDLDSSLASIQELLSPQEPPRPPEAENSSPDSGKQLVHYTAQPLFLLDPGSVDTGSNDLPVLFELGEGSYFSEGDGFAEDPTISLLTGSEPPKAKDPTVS
Sequence of ETV5 (P41161 whole entry): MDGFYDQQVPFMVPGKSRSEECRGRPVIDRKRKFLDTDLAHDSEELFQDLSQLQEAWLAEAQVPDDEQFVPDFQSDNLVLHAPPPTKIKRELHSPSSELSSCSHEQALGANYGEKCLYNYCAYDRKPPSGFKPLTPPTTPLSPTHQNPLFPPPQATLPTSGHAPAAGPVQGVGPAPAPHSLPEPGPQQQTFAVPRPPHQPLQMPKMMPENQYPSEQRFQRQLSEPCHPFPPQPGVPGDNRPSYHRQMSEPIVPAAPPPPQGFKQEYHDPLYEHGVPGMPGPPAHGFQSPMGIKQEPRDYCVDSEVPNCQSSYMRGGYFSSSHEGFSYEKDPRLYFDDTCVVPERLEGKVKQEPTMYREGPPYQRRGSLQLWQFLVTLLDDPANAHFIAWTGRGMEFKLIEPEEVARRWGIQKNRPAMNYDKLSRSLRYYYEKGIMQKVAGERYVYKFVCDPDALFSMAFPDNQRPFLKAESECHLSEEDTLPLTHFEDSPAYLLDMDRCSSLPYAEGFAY

Sequence: TTGCTT
- binding signal [1]: 1.32 fold enrichment (6-mer frequency, TF over GST control)
- binding signal [2]: 1.15 fold enrichment (6-mer frequency, TF over GST control)
- binding signal [3]: 1.36 fold enrichment (6-mer frequency, TF over GST control)
- binding signal [4]: 1.3 fold enrichment (6-mer frequency, TF over GST control)
- binding signal [5]: 1.21 fold enrichment (6-mer frequency, TF over GST control)
- binding signal [6]: 1.2 fold enrichment (6-mer frequency, TF over GST control)
- binding signal [7]: 1.29 fold enrichment (6-mer frequency, TF over GST control)
- binding signal [8]: 1.35 fold enrichment (6-mer frequency, TF over GST control)
- binding signal [9]: 1.26 fold enrichment (6-mer frequency, TF over GST control)
- binding signal [10]: 1.16 fold enrichment (6-mer frequency, TF over GST control)
- binding signal [11]: 1.24 fold enrichment (6-mer frequency, TF over GST control)
- binding signal [12]: 1.1 fold enrichment (6-mer frequency, TF over GST control)
- binding signal [13]: 1.38 fold enrichment (6-mer frequency, TF over GST control)
- binding signal [14]: 1.24 fold enrichment (6-mer frequency, TF over GST control)
- binding signal [15]: 1.24 fold enrichment (6-mer frequency, TF over GST control)
- binding signal [16]: 1.16 fold enrichment (6-mer frequency, TF over GST control)
- binding signal [17]: 1.31 fold enrichment (6-mer frequency, TF over GST control)
- binding signal [18]: 1.24 fold enrichment (6-mer frequency, TF over GST control)
- binding signal [19]: 1.25 fold enrichment (6-mer frequency, TF over GST control)
